# AmpC detergent: AmpC beta-lactamase inhibition with detergent present | P00811 | AmpC hydrolysis of nitrocefin, absorbance 480 nm, 0.01% Triton | Potency, µM (highest dose often 114 µM), most hits filed as inhibitors | 370,000 compounds, 0.041% hits | AID 485294; further: nearly all actives have a fitted effect of over 25% in size
# Target sequence (P00811 whole entry, looked up): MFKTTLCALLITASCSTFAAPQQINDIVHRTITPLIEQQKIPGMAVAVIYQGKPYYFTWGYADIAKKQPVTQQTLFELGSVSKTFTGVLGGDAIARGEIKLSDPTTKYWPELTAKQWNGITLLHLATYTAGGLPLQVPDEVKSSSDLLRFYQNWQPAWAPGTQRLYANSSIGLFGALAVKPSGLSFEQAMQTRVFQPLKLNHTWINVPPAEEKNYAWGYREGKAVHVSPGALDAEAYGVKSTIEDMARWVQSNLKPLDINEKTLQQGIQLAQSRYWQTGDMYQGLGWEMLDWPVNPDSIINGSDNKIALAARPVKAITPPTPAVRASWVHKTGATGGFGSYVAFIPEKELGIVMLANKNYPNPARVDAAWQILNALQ
#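 20 mM phosphate pH 7.0 + 0.01% (detergent screen) or 0.0001% Triton X-100; 5.3 nM AmpC reagent; cpd preinc 15 min RT; nitrocefin (800 uM stock) to start; A480 q20 s × 4 min; Activity was normalised to no-enzyme and no-compound control wells.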
# Sm TGR inh: blocks Schistosoma mansoni thioredoxin glutathione reductase. Q962Y6. purified TGR, DTNB reduction, TNB absorbance 405 nm. Potency, µM (top dose mostly 114 µM), hits mostly inhibitors. 360,000 compounds, 3% hits; further: nearly all actives have a fitted effect of over 60% in size
#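 First, TGR (20 nM dispensed) and NADPH were mixed with compound. Second, a 15 min room-temperature incubation followed. Third, further NADPH and then DTNB were added to start the reaction. Finally, TNB absorbance was monitored kinetically.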
# AmpC inh no detg: blocks E. coli AmpC beta-lactamase in detergent-free assay | AID 485341 | Potency, µM (top dose mostly 57.1 µM), usual class: inhibitors | 330,000 compounds, 0.52% hits | AmpC nitrocefin hydrolysis, absorbance 480 nm, 0.0001% Triton | P00811; further: nearly all actives have a fitted effect of over 20% in size
#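 AmpC (5.3 nM in the dispensed reagent) in 20 mM phosphate pH 7.0 with 0.01% (detergent screen) or 0.0001% Triton X-100 was preincubated with compounds for 15 min at room temperature. Nitrocefin was then added from an 800 uM solution, and hydrolysis was followed at 480 nm.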
# A number is an active result; n = inactive; u = inconclusive; x = no result shown; [ ] = remark or other dose. Rows were chosen to be rich in hits. Some 3.3% of all compounds tested hit in one or more screens of this group. The call rests on the fitted dose curve; in most records, active means well fitted curve in the direction sought with a large enough effect; inconclusive means small, poorly fitted or top-dose-only effect, or another doubt; inactive means no such curve, though single readings can be large; an effect the other way counts as inactive or inconclusive.
SMILES,AmpC detergent,Sm TGR inh,AmpC inh no detg
COc1ccc(NC(=O)CS(=O)(=O)Cc2nc(-c3ccc(C)cc3)oc2C)cc1,n,n,n
O=C(COC(=O)C1CCN(S(=O)(=O)c2cc([N+](=O)[O-])ccc2Cl)CC1)Nc1ncc(Cl)cc1Cl,n,40µM,n
Cc1ccc(Cl)cc1N1CCN(C(=O)c2cccn2-c2nnc(N3CCCC3)s2)CC1,n,u,x
COCC(=O)N(Cc1cc2ccc(C)cc2[nH]c1=O)c1ccccc1C,u,n,n
Cc1ccc(CCNC(=O)CS(=O)Cc2nc(-c3ccccc3C)oc2C)cc1 (stereo not drawn),n,n,x
CCOc1ccc(S(=O)(=O)N(CC(=O)NCCSc2ccccc2)c2ccccc2)cc1,n,n,x
COc1cccc(CNC(=O)c2cc3n(n2)CCCN(Cc2ccc(C)cc2)C3=O)c1OC,n,n,x
COC(=O)c1ccc(N2C(=O)CC(SCCN)C2=O)cc1 (stereo not drawn),u,u,n
O=C(CN(c1cccc(C(F)(F)F)c1)S(=O)(=O)c1ccccc1)Nc1cccc(Cl)c1,n,n,x
Cc1ccc(-c2nnnn2-c2ccc(C)cc2)cc1,n,n,n
COC(=O)CCCC1=CC2=C(c3ccccc3)C(=O)C(C)(OC(=O)C3CCCC3)C(=O)C2=CN1CCN1CCOCC1 (stereo not drawn),n,35µM,n
Cc1ccc(OCC(=O)N(Cc2ccc(N(C)C)cc2)CC2CCCO2)cc1C (stereo not drawn),n,n,x
CCN(C(=O)Cn1c(C(=O)OC)cc2sc(Cl)cc21)c1cccc(C)c1,n,n,x
COc1ccccc1CNC(=O)c1cc2c(=O)oc3ccc(C)cc3c2s1,u,n,x
CCN1Cc2c(/C=C/c3ccccc3)nc3ccc(OC)cc3c2N(c2cccc(Cl)c2)C1,n,39.8µM,n
CCOC(=O)CCN(c1ccccc1)S(=O)(=O)c1cc(-c2cc(C)no2)ccc1C,n,n,x
Cc1ccccc1CNC(=O)Cc1csc2ccccc12,n,n,x
COc1ccc(C(=O)NC(=S)Nc2ccc(CN3CCCCC3)cc2)cc1Cl,n,40µM,n
COC(=O)c1ccc2c(=O)n(CCCCCC(=O)NCCc3ccc(Cl)cc3)c(=O)[nH]c2c1,n,n,x
CCOC(=O)c1[nH]c(C)c(CCC(=O)Nc2ccc(Br)c(C)c2)c1C,n,n,x
COCCNC(=O)/C(C#N)=C\c1ccc(CNS(=O)(=O)c2ccc(C)cc2)o1,n,x,n
CCOC(=O)c1cccc(NC(=O)c2cc3ccccn3n2)c1,n,n,x
Cc1ccc(-c2nc(CS(=O)CC(=O)NCc3ccco3)c(C)o2)cc1 (stereo not drawn),n,50µM,n
Cc1csc(CN(C)C(=O)CC2C(=O)NCCN2Cc2ccc(Cl)c(F)c2)n1 (stereo not drawn),n,45µM,n
Cc1cccn2c(=O)c(C=O)c(Sc3ncccn3)nc12,n,22µM,n
SMILES,AmpC detergent,Sm TGR inh,AmpC inh no detg
O=[N+]([O-])c1ccccc1CNCCO,u,n,n
S=C(NCc1ccccc1)NCc1ccccc1,n,n,n
Cc1ccccc1-c1nc(CS(=O)(=O)CC(=O)N2CCc3ccccc32)c(C)o1,u,n,n
CSc1ccccc1NC(=O)C1=CC(c2ccc3c(c2)OCO3)=NS(=O)(=O)N1C,n,n,x
COC(=O)c1sc2cccc(F)c2c1S(=O)(=O)N1CCN(c2ccc(C)cc2C)CC1,n,n,x
COc1ccc2c(CNCCc3ccccc3)c(C(=O)O)n(Cc3cccc(F)c3)c2c1,n,n,x
CCOc1ccccc1NC(=O)CSc1nc2c(oc3ccccc32)c(=O)n1-c1ccc(F)cc1,n,n,x
O=C(C1=C(O)C(=O)N(CCN2CCOCC2)C1c1cccnc1)c1cc2ccccc2o1 (stereo not drawn),n,u,n
CCN1CCN(c2nc3c(c(=O)n(C)c(=O)n3C)n2Cc2cccc3ccccc23)CC1,n,n,n
COc1ccc(CC(=O)Nc2sc3c(c2C(=O)Nc2cccc(C)c2)CCCCC3)cc1,n,n,x
Cc1ccccc1CNC(=O)CN1C(=O)CCCc2ccccc21,n,n,x
CCN1CCN(c2ccc([N+](=O)[O-])cc2C=C2C(=O)NC(=O)NC2=O)CC1,u,13µM,n
O=C(O)CCCN1C(=O)C(=O)/C(=C(/O)c2ccc(Cl)cc2)C1c1ccccc1 (stereo not drawn),n,n,n
CC(=O)n1cc([C@H]2C=C(C(=O)N3CCN(Cc4ccccc4)CC3)O[C@@H](OCCCCO)C2)c2ccccc21,n,35.5µM,n
Cc1ccc2c(CC(=O)N(Cc3ccc(Cl)cc3)Cc3ccco3)coc2c1,n,u,x
COc1ccc2c(CNC3CCC(C)CC3)c(C(=O)O)n(Cc3ccc(F)cc3)c2c1 (stereo not drawn),n,n,x
COC(=O)c1cc(=O)n(CCc2ccccc2)c(=Nc2ccc(F)cc2)s1,n,n,0.71µM
COc1cccc(CCNC(=O)Cn2c(-c3cccs3)cc3ccccc32)c1,n,n,x
Cn1c(=O)c2c(SCC(=O)Nc3ccccc3C(F)(F)F)nc(C3CCCC3)nc2n(C)c1=O,n,n,x
CCC1CCCCN1CCCNC(=O)CS(=O)Cc1nc(-c2ccc(OC)c(OC)c2)oc1C (stereo not drawn),n,n,n
COc1ccc(/C(O)=C2/C(=O)C(=O)N(CCN3CCOCC3)C2c2ccccn2)cc1 (stereo not drawn),n,22µM,n
COc1ccc(S(=O)(=O)c2cn(C)c3cc(N4CCCC4)c(F)cc3c2=O)cc1,n,n,x
COc1ccc(S(=O)(=O)N2CCC(C(=O)N[C@H](C(=O)N3CCCC3)C(C)C)CC2)cc1,n,n,n
CCOC(=O)CSc1nc2c(sc3ccccc32)c(=O)n1CCc1ccccc1,n,n,x
COc1ccc(S(=O)(=O)N2CCN(Cc3cc(OC)c(OC)c(OC)c3)CC2)cc1,n,n,n
SMILES,AmpC detergent,Sm TGR inh,AmpC inh no detg
CCC(O)c1nc2ccccc2n1Cc1cc(C)ccc1C (stereo not drawn),n,n,x
CCN(CC)C(=O)C(=O)c1cn(CC(=O)N2CCc3ccccc3C2)c2ccccc12,n,45µM,n
CC(=O)NC(=S)Nc1ccc(NC(=O)c2cccs2)cc1,n,n,n
CC1(C)S[C@@H]2[C@H](NC(=O)[C@H](N)c3ccccc3)C(=O)N2[C@H]1C(=O)OC1OC(=O)c2ccccc21 (stereo partly drawn),63.1µM,n,0.224µM
COc1ccccc1N1CCN(CC(O)c2c(C)[nH]c3ccccc23)CC1 (stereo not drawn),u,16µM,n
COc1ccc(C(=O)NCCS(=O)(=O)NCc2ccco2)cc1,u,45µM,n
CC(C)Cc1nc2sc3c(SCC(N)=O)ncnc3c2c2c1CCC2,n,n,n
COc1ccc(C(=O)/C=C/C(=O)N(CC(=O)NC2CCCCC2)Cc2cccs2)c(O)c1,n,1.58µM,n
COc1cccc2cc(C(=O)C3=C(O)C(=O)N(CCN4CCOCC4)C3c3ccc(Cl)cc3)oc12 (stereo not drawn),n,40µM,n
FC(F)(F)c1cc(-c2ccco2)nc(NCc2cccs2)n1,n,20µM,n
O=C1CC(c2ccco2)CC2=C1C=Nc1ccccc1N2 (stereo not drawn),n,40µM,n
Cc1ccccc1Cn1c(=O)n(CCCCC(=O)NCc2ccccc2Cl)c(=O)c2ccccc21,n,n,x
O=C(NCc1ccc(F)cc1)C(=O)NCC(c1ccco1)S(=O)(=O)c1cccs1 (stereo not drawn),n,7.94µM,x
Cc1ccc(-c2ccc(CCC(=O)O)n2CC(=O)O)cc1,n,17.8µM,n
